40 molecules from PubChem BioAssay (Tox21) can be followed below.

Calls of active or inactive are those of the source. Entries that show only a call come without a potency. Calls come from the whole dose curve; as a rule, active = well fitted activation curve with a large enough effect in the repeat runs; inconclusive = weak or mixed curves; inactive = flat fitted curve, though single readings scatter.

The assay is described as follows: Caspase-3/7 induction in CHO-K1 cells by small molecules, qHTS assay (AID 1346980). Note: nearly all actives have a fitted effect of over 15% in size. Conditions: CHO-K1 caspase-3/7 induction, Caspase-Glo luminescence, 17 h; series mostly up to 92.4 µM. From the text: National Center for Advancing Translational Sciences [NCATS]
NIH Chemical Genomics Center [NCGC]
U.S. Environmental Protection Agency [EPA]
National Institutes of Environmental Health Sciences [NIEHS]
National Toxicology Program [NTP]
Apoptosis is a process of programmed cell death and plays a central role in the development of multicellular organisms. It is a highly regulated process and induces cell death by activating caspases, which are the members of cysteine aspartic acid-specific protease (caspase) family. Caspases involved in apoptosis are classified by their mechanism of action as initiator caspases (caspase-2, -8, -9 and -10) and executioner caspases (caspase-3, -6, and -7). Inhibition of apoptosis results in number of cancers, autoimmune diseases, inflammatory diseases and viral infection. To identify small molecule compounds that induce apoptosis, a homogeneous, luminescent Caspase-Glo 3/7 assay was used. Wild type CHO-K1 cells were used to screen Tox21 libraries for identifying caspase-3/7 activity inducers.
CHO-K1 cells were dispensed at 1,500 per well in 5uL of culture medium into white solid bottom 1536-well plates (Corning Life Sciences, Corning, NY) using a Multidrop Combi (Thermo Scientific, Waltham, MA) dispenser. The assay plates were incubated at 37 C and 5% CO2 for 5hr, and then 23nL of compounds dissolved in DMSO and positive control were transferred using a Pintool station (Wako, San Diego, CA). The assay plates were incubated at 37C and 5% CO2 for 17hr. For caspase-3/7 activity read, 4uL of Caspase-Glo 3/7 reagent (Promega Corporation, Madison, WI) was added to each well of the assay plates using Flying Reagent Dispenser (FRD, Aurora Discovery, San Diego, CA) and incubated the assay plates at room temperature for 30min. The luminescence signal was quantified using a ViewLux plate reader (Perkin Elmer, Shelton, CT).
In the case of `[Cl][Sn]([Cl])([Cl])[Cl]`, the Potency result was “inactive”.
Take `Cc1cccc(C#N)c1`: the Potency entry was “inactive”.
On to `N#CC(Cl)(Cl)Cl`, for which the Potency entry is “inactive”.
The result for `CC(CCc1ccccc1)NC(C)C(O)c1ccc(O)cc1` (stereo not given) reads “inactive”; that for `Oc1c(Cl)cccc1Cl`, “inactive”; that for `Nc1ccccc1Cl`, “inactive”.
Next, `CS(=O)(=O)c1cc(C(F)(F)F)ccc1C(=O)c1cnoc1C1CC1`: “inactive”; `Cc1cc(C)c(C(=O)P(=O)(C(=O)c2c(C)cc(C)cc2C)c2ccccc2)c(C)c1`: “inactive”; `CCCCOC(=O)[C@@H](C)Oc1ccc(Oc2ccc(C#N)cc2F)cc1`: “inactive”.
Next, `CCC(C)(C)c1cc(-n2nc3ccccc3n2)c(O)c(C(C)(C)CC)c1`: “inactive”; `C[C@@H]1CN(C2CCC(C#N)(c3ccc(F)cc3)CC2)CC[C@]1(C(=O)O)c1ccccc1` (stereo not given in full): “inactive”; `COP(=S)(OC)Oc1c(Cl)cc(C)cc1Cl`: “inactive”.
Turning to `Cc1cc(C)nc(Nc2ccccc2)n1`, the Potency entry was “inactive”.
On to `CC(C)(C)C(=O)C(Oc1ccc(Cl)cc1)n1cncn1` (stereo not given), for which the Potency result was “inactive”.
On to `CCOC(=O)C1(c2ccccc2)CCN(CCc2ccc(N)cc2)CC1`, for which the Potency entry is “inactive”.
For the molecule `COC(=O)c1ccccc1S(=O)(=O)NC(=O)N(C)c1nc(C)nc(OC)n1`, the Potency entry is “inactive”.
Next, `CCOP(=O)(OCC)OP(=O)(OCC)OCC`: “inactive”.
The result for `CCCCc1c(C)nc(NCC)[nH]c1=O` reads “inactive”; that for `C=C(C)[C@@H]1CC=C(C=O)CC1`, “inactive”; that for `CC1CCCCC1NC(=O)Nc1ccccc1` (stereo not given), “inactive”.
Regarding `CNC(=O)Oc1ccc(N(C)C)c(C)c1`, the Potency result is “inactive”.
Next, `COc1cc(OC)nc(Sc2cccc(Cl)c2C(=O)O)n1`: “inactive”; `NC1=NC(=O)C(c2ccccc2)O1` (stereo not given): “inactive”.
Next, `C[N+](=O)[O-]`: “inactive”; `COP(N)(=S)Oc1ccccc1C(=O)OC(C)C` (stereo not given): “inactive”; `Cc1ncsc1CCCl`: “inactive”.
For the molecule `CN1C[C@@H](NS(=O)(=O)N(C)C)C[C@@H]2c3cccc4c3c(cn4C)C[C@H]21`, the Potency result was “inactive”.
The result for `O=C1CN2CCOC2(c2ccccc2Cl)c2cc(Cl)ccc2N1` (stereo not given) reads “inactive”; that for `CCCCCCBr`, “inactive”.
Turning to `COc1cc(C[C@@H](C)N)c(OC)cc1C`, the Potency result is “inactive”.
In the case of `CCCCC(=O)Cl`, the Potency result was “inactive”.
Consider `C[C@]12CC[C@H]3[C@@H](CCC4=CC(=O)CC[C@@]43C)[C@@H]1CC[C@@H]2C(=O)O`, for which the Potency result is “inactive”.
Next, `CCCCc1ccc(O)cc1`: “inactive”; `CC(C)[N+](=O)[O-]`: “inactive”; `Cc1ncc(CNC(=O)N(CCCl)N=O)c(N)n1`: “inactive”.
Consider `CCOP(=O)(N=C1SCCS1)OCC`, for which the Potency entry is “inactive”.
Next, `COC(=O)C(c1ccccc1)C1CCCCN1` (stereo not given): “inactive”; `CCc1cc2c(s1)-n1c(C)nnc1CN=C2c1ccccc1Cl`: “inactive”; `CNC(=O)O/N=C(\C)SC`: “inactive”.
For the molecule `CC1CN1P(=O)(N1CC1C)N1CC1C` (stereo not given), the Potency result is “inactive”.
